What was measured:
Assay in all cases: log2 ratio of Biotin-Ahx-Ub-VS probe labelling (fragment/DMSO); higher = less target engagement (more negative = stronger competition), active = hit call of the paper (q ≤ 0.05, log2 ratio ≤ -1)
Conditions in all cases: compound concentration: 200 uM; treatment time: 3 h
[1] = target: USP34 (UniProt Q70CQ2)
How it was run: (§1)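 Labelled DUBs from HEK293T lysate were NeutrAvidin-enriched, digested with LysC and trypsin, and run by diaPASEF LC-MS/MS. Before that, each 495 µg sample in Tris/CHAPS/IGEPAL buffer with protease inhibitors was treated in triplicate with fragment at 200 µM or vehicle for 3 h, then with Biotin-Ahx-Ub-VS at 0.5 µM final for 1 h. Values are average log2 ratios of fragment over vehicle by unpaired t-test, based on global-median-normalised Spectronaut label-free quantities from proteins with ≥2 unique peptides.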

[2] = target: T1, USP36 (UniProt Q9P275)
T1 sequence (whole entry): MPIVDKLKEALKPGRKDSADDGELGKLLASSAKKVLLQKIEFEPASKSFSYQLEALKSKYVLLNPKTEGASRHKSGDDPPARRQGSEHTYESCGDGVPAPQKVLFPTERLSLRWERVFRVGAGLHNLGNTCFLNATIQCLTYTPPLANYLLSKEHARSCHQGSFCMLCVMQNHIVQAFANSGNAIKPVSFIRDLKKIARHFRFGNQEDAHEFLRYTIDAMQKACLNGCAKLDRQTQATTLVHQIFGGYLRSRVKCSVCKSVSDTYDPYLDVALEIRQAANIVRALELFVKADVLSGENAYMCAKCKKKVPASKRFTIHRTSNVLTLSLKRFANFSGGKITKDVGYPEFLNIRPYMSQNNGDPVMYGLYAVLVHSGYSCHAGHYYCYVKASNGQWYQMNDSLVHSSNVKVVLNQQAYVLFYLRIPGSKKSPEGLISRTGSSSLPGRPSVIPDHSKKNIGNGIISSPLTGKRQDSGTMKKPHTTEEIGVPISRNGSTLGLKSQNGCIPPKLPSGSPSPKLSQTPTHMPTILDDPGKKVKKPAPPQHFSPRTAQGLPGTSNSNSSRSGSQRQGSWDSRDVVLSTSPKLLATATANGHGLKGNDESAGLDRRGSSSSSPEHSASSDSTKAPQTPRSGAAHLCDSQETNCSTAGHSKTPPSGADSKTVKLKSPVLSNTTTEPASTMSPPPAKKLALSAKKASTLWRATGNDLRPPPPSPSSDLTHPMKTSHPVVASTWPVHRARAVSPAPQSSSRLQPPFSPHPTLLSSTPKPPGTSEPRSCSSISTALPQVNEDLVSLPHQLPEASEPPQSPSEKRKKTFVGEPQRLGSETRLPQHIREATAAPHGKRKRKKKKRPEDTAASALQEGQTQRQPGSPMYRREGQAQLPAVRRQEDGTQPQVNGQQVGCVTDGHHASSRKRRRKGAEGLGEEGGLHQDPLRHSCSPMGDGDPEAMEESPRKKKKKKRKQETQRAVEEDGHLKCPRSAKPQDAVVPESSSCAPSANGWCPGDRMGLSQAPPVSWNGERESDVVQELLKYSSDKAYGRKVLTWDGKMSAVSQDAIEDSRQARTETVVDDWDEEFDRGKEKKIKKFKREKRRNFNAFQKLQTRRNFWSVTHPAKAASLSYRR
How it was run: as §1

[3] = target: T2, USP38 (UniProt Q8NB14)
T2 sequence (whole entry): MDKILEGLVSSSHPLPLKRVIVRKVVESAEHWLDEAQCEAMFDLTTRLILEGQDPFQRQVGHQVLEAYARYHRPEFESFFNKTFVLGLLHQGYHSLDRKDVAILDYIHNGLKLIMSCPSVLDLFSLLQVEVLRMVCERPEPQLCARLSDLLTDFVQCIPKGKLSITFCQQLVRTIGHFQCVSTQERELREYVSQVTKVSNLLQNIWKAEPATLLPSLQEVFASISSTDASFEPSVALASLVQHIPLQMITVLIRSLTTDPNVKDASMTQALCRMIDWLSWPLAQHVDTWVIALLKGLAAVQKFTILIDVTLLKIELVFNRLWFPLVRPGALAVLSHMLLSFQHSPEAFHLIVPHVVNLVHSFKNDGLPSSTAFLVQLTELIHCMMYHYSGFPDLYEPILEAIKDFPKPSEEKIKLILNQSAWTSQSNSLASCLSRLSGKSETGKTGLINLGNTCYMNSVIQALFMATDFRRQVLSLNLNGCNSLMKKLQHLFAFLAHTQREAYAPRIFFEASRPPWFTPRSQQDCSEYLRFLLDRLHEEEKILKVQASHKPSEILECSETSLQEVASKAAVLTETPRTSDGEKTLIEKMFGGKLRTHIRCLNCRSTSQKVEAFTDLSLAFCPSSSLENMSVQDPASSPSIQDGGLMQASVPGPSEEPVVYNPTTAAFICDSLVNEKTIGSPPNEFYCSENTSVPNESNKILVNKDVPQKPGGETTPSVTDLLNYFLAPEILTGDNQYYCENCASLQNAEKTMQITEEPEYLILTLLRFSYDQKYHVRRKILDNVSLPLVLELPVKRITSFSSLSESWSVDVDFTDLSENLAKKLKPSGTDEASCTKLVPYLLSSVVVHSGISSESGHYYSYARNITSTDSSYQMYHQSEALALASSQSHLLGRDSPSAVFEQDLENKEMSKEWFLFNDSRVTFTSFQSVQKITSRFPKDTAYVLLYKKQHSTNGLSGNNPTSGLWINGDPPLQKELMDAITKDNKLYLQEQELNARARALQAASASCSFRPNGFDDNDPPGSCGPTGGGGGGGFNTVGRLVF
How it was run: as §1

[4] = target: T3, USP39 (UniProt Q53GS9)
T3 sequence (whole entry): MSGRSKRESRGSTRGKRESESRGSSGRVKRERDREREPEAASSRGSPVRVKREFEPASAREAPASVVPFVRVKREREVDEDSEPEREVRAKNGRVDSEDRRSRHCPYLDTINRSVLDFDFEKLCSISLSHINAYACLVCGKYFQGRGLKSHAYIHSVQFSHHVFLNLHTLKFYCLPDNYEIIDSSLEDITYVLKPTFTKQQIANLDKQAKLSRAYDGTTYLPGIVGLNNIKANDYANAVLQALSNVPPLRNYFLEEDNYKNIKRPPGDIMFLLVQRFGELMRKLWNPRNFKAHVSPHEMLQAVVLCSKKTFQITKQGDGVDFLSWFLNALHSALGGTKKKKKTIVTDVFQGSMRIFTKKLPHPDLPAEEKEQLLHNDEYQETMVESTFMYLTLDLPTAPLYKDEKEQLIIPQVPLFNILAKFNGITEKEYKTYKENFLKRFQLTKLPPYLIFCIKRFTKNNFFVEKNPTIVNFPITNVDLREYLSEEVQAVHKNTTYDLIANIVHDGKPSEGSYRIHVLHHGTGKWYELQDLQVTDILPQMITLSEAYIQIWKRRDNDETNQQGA
How it was run: as §1

[5] = target: T4, USP4 (UniProt Q13107)
T4 sequence (whole entry): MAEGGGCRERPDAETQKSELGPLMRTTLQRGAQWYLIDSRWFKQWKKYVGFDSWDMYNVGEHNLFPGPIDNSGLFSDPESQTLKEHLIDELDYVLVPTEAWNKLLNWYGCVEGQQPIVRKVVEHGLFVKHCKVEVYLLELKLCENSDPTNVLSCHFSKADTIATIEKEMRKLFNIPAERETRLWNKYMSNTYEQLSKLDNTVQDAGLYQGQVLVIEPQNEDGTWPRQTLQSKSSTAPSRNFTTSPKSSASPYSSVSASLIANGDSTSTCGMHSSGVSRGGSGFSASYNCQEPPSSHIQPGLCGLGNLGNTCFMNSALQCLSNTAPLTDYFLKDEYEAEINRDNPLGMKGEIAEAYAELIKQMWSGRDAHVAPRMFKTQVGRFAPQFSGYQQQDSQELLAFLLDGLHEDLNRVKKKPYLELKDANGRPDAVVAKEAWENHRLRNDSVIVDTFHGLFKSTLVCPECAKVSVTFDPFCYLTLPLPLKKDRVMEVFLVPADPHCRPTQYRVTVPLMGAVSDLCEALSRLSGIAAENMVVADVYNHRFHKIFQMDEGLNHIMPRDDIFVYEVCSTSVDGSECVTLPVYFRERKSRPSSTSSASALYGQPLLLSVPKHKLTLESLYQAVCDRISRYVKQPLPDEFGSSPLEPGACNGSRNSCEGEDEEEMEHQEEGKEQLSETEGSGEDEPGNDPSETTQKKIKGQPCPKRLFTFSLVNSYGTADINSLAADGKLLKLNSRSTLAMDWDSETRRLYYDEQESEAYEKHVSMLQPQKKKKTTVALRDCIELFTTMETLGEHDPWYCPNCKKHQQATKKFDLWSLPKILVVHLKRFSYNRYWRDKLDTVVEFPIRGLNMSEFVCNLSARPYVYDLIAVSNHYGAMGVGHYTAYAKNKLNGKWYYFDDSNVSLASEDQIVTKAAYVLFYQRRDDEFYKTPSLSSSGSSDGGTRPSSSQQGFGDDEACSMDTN
How it was run: as §1

Measured: log2 ratio of Biotin-Ahx-Ub-VS probe labelling

Chain of USP34 (Q70CQ2 whole entry, the tested form may be a part): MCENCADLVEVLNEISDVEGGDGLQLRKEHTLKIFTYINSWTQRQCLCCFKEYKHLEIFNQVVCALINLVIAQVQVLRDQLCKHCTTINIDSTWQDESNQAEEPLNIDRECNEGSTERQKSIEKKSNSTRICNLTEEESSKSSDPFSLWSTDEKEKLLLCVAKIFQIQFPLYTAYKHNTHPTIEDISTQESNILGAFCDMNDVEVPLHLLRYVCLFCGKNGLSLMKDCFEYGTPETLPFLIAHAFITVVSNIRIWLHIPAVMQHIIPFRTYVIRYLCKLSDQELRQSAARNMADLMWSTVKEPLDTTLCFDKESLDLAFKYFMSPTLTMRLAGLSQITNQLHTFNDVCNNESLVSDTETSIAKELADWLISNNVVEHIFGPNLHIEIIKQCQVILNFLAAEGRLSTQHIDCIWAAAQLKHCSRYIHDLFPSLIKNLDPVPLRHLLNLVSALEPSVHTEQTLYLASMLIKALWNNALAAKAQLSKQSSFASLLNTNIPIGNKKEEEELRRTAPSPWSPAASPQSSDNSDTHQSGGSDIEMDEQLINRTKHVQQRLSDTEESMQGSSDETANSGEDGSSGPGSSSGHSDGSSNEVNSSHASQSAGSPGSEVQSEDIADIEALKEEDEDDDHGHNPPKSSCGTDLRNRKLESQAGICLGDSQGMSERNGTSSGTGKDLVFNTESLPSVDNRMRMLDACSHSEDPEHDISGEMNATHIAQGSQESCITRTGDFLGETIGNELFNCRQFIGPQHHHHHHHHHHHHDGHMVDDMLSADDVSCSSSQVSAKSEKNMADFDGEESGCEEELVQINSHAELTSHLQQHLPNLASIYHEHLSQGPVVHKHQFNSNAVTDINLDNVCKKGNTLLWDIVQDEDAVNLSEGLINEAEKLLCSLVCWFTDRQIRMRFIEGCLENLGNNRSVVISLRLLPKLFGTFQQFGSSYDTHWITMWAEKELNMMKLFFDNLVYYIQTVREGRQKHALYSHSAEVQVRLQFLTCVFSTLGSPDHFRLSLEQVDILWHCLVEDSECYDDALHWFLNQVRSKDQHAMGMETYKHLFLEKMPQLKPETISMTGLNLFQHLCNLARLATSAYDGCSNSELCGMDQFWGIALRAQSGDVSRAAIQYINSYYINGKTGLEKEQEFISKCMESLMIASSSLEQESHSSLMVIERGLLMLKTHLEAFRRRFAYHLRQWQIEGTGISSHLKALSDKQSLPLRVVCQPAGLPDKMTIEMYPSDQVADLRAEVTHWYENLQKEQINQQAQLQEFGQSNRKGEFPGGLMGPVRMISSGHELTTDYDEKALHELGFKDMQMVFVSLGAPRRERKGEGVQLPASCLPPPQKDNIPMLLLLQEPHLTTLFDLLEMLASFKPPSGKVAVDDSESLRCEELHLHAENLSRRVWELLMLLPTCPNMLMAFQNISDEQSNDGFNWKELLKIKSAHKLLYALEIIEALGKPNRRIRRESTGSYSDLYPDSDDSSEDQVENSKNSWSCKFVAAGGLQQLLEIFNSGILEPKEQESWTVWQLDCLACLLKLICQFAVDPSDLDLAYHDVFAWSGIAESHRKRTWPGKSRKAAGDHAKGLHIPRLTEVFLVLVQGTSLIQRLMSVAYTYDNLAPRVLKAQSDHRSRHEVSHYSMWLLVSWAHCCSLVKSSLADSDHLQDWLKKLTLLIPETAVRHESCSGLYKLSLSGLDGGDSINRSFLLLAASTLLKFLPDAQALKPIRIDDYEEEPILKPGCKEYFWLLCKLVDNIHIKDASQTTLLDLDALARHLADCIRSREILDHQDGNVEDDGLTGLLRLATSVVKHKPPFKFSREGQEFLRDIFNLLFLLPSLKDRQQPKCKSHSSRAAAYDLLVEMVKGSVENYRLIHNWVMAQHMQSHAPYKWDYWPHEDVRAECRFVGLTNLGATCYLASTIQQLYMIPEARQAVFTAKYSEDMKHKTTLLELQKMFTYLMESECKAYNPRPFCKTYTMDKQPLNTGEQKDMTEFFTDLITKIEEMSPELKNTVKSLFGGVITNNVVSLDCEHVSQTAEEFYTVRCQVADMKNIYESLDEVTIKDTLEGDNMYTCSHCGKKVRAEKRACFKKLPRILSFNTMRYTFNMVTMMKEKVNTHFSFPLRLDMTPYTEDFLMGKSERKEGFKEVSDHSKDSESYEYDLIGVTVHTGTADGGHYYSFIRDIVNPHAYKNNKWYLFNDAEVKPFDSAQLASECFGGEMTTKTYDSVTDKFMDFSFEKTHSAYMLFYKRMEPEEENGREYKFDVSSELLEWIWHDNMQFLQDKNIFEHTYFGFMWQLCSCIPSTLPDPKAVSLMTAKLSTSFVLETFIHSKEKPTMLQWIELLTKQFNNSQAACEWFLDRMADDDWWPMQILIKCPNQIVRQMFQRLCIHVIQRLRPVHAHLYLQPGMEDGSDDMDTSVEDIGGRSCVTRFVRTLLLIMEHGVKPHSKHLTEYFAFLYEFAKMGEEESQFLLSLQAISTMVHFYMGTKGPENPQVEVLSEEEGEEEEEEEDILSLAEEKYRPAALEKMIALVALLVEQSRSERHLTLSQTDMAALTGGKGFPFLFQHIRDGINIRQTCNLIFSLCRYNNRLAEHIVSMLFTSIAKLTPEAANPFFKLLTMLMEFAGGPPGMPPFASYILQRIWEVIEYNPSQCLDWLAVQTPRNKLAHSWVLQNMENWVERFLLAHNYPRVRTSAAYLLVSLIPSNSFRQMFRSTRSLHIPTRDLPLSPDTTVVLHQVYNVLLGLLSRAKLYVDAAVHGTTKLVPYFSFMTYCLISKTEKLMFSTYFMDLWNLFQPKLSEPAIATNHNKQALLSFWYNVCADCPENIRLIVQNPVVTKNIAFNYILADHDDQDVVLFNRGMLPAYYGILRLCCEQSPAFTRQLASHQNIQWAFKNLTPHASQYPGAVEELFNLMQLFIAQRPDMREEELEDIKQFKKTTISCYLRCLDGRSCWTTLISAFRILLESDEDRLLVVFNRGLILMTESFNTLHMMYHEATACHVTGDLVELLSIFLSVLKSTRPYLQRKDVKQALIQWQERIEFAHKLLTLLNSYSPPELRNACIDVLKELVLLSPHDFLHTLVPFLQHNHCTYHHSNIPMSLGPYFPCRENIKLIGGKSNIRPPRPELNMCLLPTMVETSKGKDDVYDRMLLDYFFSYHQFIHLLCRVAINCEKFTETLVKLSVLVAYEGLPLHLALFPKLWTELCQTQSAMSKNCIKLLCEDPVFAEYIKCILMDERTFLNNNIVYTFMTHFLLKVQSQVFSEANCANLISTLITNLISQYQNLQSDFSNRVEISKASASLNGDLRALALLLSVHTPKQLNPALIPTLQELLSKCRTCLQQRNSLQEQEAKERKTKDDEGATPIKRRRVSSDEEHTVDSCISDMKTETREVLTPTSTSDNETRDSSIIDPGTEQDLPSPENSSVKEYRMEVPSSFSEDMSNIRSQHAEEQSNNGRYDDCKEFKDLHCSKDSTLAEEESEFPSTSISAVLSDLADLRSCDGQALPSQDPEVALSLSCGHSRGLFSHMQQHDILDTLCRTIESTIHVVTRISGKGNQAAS

O=C(CCl)N1CCc2nc[nH]c2C1c1ccc(Cl)cc1 (stereo not given)
inactive: [1] -0.355 | [2] -0.00322 | [3] -0.0469 | [4] 0.0317 | [5] -0.375
